This is an account of results in publication PMC7862700, “An all-to-all approach to the identification of sequence-specific readers for epigenetic DNA modifications on cytosine”.

Holding throughout (assay): DAPPL (digital affinity profiling via proximity ligation, sequencing); 10 mM Tris-HCl pH 7.5, 50 mM NaCl, 1 mM DTT, 4% glycerol, room temperature, 30 min; GST-TFs on glutathione beads, 16-mer random dsDNA library, 0.1% formaldehyde crosslink after washing; high values mean tight binding
One experiment deals with T1, FEV (Homo sapiens, UniProt Q99581 1-238).
T1 sequence: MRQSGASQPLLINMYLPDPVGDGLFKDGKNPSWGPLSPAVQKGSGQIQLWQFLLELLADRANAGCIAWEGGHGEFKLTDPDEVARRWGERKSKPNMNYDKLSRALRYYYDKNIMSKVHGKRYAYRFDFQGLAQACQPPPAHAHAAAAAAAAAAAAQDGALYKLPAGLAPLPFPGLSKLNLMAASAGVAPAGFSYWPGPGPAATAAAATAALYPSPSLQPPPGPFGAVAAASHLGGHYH
Particulars: protein: recombinant; tags: N-terminal GST; dsDNA, one strand shown. The method, boiled down:
(§1)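 Each value of binding signal is a hexamer's read frequency for a factor divided by the same hexamer's frequency in the tag-only sample. Barcoded, bead-captured GST fusions of human transcription factors made in yeast were pooled with that sample and incubated with 200 nmole of a random double-stranded 16-mer DNA library in Tris/NaCl/DTT/glycerol buffer at room temperature for 30 min. Washing, 0.1% formaldehyde crosslinking, proximity ligation, PCR and Illumina NextSeq500 sequencing followed.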

The target in another experiment is ETV5 (Homo sapiens, UniProt P41161 1-510). Particulars: protein: recombinant; tags: N-terminal GST; dsDNA, one strand shown. The method, boiled down:
as §1

A further experiment deals with HSF1 (Homo sapiens, UniProt Q00613 1-529). To be noted: protein: recombinant; tags: N-terminal GST; chain copies: 3; dsDNA, one strand shown. The gist of the method:
as §1

The target in another experiment is T2, SPIC (Homo sapiens, UniProt Q8N5J4 1-248).
T2 sequence: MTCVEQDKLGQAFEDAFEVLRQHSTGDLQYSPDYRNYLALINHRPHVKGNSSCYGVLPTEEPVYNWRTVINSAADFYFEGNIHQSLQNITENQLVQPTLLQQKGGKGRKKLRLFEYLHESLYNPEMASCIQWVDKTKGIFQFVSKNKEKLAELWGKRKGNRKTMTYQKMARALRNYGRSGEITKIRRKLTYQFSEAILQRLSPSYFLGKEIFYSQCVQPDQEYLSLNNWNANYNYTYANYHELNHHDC
To be noted: protein: recombinant; tags: N-terminal GST; dsDNA, one strand shown. The gist of the method:
as §1

A further experiment has as its target ELF4 (Homo sapiens, UniProt Q99607 1-663). To be noted: protein: recombinant; tags: N-terminal GST; dsDNA, one strand shown. The gist of the method:
as §1

The next experiment concerns the target T3, ELK4 (Homo sapiens, UniProt P28324-2 1-405).
T3 sequence: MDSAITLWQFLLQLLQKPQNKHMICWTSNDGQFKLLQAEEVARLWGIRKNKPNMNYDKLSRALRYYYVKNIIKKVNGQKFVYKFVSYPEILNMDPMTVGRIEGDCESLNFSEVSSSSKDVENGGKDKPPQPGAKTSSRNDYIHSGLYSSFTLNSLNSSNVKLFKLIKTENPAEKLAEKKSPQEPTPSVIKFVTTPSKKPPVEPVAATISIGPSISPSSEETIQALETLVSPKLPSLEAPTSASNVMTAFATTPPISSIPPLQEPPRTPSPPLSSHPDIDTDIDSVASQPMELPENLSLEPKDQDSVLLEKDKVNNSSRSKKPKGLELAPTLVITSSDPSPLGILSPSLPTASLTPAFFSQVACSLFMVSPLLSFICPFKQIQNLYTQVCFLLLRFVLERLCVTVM
To be noted: protein: recombinant; tags: N-terminal GST; dsDNA, one strand shown. The method, boiled down: as §1

For a further experiment, the target named is T4, ETV2 (Homo sapiens, UniProt O00321 1-342).
T4 sequence: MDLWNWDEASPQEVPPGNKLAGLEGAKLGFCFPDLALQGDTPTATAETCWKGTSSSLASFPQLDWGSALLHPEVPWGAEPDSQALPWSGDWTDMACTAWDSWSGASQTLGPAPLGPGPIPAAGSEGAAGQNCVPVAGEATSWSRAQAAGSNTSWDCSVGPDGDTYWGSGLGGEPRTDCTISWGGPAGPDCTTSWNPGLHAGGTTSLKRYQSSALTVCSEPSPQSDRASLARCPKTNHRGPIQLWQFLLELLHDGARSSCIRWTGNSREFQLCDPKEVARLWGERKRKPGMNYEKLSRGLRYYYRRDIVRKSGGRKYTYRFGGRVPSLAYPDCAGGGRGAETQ
To be noted: protein: recombinant; tags: N-terminal GST; dsDNA, one strand shown. The gist of the method:
as §1

For the next experiment, the target named is T5, ELF3 (Homo sapiens, UniProt P78545 1-371).
T5 sequence: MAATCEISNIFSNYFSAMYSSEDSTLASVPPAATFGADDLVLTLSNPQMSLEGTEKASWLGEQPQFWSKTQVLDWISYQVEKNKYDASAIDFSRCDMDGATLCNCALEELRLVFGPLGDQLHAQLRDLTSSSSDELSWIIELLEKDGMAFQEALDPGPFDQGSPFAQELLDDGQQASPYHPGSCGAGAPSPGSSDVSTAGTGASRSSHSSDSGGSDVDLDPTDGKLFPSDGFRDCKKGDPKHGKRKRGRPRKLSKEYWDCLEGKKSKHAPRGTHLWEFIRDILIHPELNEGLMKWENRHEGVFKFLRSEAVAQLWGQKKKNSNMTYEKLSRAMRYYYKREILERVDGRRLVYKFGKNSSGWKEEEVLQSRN
To be noted: protein: recombinant; tags: N-terminal GST; dsDNA, one strand shown. The method, boiled down:
as §1

The next experiment deals with CRX (Homo sapiens, UniProt O43186 1-299). Particulars: protein: recombinant; tags: N-terminal GST; dsDNA, one strand shown. The method, boiled down: as §1
A further experiment deals with ETV1 (Homo sapiens, UniProt P50549 1-477). To be noted: protein: recombinant; tags: N-terminal GST; dsDNA, one strand shown. The method, boiled down: as §1
The next experiment has as its target T6, ERF (Homo sapiens, UniProt P50548 1-548).
T6 sequence: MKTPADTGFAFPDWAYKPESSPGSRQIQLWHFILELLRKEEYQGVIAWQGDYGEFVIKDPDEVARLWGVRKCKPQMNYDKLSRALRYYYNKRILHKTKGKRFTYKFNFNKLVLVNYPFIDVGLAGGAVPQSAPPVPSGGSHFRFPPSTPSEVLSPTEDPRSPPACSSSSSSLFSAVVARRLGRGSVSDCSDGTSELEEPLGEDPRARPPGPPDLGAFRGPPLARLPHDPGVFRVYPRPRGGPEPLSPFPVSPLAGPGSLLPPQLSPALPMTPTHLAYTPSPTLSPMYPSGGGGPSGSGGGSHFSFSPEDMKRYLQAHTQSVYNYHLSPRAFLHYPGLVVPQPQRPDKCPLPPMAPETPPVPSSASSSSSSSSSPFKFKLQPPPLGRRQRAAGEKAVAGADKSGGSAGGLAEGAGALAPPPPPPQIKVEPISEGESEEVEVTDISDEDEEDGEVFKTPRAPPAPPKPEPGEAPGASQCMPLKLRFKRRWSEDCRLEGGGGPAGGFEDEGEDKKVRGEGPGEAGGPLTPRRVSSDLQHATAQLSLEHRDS
Particulars: protein: recombinant; tags: N-terminal GST; dsDNA, one strand shown. The gist of the method:
as §1

In a further experiment the target is T7, ETV3L (Homo sapiens, UniProt Q6ZN32 1-361).
T7 sequence: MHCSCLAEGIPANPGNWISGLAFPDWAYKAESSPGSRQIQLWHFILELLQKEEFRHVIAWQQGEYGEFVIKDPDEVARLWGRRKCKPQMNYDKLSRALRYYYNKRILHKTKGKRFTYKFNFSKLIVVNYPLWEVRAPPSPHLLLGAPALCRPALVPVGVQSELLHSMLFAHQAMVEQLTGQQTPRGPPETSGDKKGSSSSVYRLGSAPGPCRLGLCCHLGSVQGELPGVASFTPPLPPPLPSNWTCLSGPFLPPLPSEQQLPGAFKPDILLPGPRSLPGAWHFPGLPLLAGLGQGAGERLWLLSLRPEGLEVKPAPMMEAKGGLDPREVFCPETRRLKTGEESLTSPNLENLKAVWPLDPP
Particulars: protein: recombinant; tags: N-terminal GST; dsDNA, one strand shown. The gist of the method:
as §1

Another experiment deals with T8, ETS2 (Homo sapiens, UniProt P15036 1-469).
T8 sequence: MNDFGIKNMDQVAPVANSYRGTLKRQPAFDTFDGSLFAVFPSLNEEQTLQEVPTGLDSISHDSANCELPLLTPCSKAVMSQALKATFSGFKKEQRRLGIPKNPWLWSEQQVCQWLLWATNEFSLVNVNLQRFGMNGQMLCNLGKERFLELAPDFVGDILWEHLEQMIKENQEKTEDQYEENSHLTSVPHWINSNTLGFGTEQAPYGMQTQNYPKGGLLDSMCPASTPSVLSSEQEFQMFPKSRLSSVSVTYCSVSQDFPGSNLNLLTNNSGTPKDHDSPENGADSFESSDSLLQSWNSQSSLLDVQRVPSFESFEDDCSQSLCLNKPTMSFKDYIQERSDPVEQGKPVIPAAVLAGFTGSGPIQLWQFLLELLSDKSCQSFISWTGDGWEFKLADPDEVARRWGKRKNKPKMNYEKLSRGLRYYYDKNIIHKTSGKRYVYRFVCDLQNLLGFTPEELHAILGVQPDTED
To be noted: protein: recombinant; tags: N-terminal GST; dsDNA, one strand shown. The method, boiled down:
as §1

In the next experiment the target is T9, SPDEF (Homo sapiens, UniProt O95238 1-335).
T9 sequence: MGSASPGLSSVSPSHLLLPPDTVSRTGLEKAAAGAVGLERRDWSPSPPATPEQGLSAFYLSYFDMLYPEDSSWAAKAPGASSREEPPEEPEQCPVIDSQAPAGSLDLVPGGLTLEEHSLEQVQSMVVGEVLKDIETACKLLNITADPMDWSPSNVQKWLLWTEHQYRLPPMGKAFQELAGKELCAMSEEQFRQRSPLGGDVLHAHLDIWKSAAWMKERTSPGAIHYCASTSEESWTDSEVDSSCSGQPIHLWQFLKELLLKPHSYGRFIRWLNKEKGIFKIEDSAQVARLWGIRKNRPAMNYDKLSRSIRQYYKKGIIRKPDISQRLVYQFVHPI
Particulars: protein: recombinant; tags: N-terminal GST; dsDNA, one strand shown. The gist of the method:
as §1

The target in another experiment is T10, ETV7 (Homo sapiens, UniProt Q9Y603 1-341).
T10 sequence: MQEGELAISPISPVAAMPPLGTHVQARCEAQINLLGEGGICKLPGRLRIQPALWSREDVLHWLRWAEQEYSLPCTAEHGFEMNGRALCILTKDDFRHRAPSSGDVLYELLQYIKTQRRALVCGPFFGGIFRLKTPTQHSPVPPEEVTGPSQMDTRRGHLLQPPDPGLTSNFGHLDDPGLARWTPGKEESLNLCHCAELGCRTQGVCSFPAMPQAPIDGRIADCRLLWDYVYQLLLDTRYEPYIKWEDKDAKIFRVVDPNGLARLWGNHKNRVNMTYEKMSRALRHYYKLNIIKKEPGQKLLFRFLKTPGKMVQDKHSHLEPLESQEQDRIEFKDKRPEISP
To be noted: protein: recombinant; tags: N-terminal GST; dsDNA, one strand shown. The method, boiled down:
as §1

A further experiment concerns the target T11, ELF5 (Homo sapiens, UniProt Q9UKW6-2 1-255).
T11 sequence: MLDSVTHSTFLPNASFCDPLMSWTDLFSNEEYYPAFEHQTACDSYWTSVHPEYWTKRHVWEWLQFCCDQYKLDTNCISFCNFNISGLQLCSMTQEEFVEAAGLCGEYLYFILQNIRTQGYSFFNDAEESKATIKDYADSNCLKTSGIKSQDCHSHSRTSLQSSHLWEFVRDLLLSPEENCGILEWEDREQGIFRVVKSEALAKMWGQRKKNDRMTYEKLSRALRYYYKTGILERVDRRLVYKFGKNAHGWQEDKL
To be noted: protein: recombinant; tags: N-terminal GST; dsDNA, one strand shown. The gist of the method:
as §1

For another experiment, the target named is T12, ETV3 (Homo sapiens, UniProt P41162-2 1-143).
T12 sequence: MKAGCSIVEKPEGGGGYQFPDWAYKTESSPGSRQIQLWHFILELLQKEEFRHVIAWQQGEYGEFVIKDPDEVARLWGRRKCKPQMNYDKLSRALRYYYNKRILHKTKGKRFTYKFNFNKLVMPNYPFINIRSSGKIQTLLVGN
Particulars: protein: recombinant; tags: N-terminal GST; dsDNA, one strand shown. The gist of the method: as §1

The next experiment has as its target ETV6 (Homo sapiens, UniProt P41212 1-452). To be noted: protein: recombinant; tags: N-terminal GST; dsDNA, one strand shown. The method, boiled down:
as §1

Sequence of HSF1 (Q00613 whole entry): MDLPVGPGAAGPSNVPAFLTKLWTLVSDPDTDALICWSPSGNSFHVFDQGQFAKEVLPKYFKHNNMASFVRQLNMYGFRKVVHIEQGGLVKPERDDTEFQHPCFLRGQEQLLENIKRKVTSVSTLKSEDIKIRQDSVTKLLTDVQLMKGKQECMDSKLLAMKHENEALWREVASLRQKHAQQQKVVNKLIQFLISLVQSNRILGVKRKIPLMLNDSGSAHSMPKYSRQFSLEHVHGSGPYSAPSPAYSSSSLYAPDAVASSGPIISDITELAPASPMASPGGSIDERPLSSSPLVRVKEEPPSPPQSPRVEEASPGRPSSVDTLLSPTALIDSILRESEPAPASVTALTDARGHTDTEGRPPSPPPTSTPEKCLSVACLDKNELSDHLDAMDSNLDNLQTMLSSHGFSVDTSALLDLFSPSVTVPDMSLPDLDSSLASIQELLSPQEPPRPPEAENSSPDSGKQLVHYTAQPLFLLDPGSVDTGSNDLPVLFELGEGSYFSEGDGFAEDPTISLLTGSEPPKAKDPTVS
Sequence of ELF4 (Q99607 whole entry): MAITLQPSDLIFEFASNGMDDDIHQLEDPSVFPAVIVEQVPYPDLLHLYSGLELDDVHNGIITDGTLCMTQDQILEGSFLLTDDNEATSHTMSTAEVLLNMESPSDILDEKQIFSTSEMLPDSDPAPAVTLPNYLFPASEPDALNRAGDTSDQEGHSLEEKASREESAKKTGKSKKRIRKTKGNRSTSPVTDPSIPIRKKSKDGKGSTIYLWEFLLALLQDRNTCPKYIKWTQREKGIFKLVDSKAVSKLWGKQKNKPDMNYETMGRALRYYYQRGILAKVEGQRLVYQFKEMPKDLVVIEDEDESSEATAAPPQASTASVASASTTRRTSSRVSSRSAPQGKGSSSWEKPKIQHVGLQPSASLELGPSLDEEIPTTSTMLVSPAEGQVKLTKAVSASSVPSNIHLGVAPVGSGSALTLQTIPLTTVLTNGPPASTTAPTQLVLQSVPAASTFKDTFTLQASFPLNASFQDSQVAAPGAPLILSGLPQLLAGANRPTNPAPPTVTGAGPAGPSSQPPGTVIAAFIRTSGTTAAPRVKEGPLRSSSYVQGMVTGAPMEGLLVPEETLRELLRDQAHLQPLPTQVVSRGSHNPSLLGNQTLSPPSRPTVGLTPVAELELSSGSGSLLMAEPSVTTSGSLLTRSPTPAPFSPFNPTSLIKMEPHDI
Sequence of ETV5 (P41161 whole entry): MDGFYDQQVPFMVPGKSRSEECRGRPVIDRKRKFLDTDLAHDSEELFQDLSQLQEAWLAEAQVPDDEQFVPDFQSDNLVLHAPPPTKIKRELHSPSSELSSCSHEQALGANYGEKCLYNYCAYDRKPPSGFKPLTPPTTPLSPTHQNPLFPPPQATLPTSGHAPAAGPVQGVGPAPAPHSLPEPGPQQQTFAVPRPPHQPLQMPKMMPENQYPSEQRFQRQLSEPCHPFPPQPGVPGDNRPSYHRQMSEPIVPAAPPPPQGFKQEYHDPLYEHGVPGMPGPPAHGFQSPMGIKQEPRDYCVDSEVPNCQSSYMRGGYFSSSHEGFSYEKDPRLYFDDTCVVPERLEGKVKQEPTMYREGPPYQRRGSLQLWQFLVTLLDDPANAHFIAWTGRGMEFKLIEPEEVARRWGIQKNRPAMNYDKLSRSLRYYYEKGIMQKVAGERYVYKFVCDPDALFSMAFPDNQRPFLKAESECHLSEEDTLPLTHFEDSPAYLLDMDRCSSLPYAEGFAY
Sequence of ETV6 (P41212 whole entry): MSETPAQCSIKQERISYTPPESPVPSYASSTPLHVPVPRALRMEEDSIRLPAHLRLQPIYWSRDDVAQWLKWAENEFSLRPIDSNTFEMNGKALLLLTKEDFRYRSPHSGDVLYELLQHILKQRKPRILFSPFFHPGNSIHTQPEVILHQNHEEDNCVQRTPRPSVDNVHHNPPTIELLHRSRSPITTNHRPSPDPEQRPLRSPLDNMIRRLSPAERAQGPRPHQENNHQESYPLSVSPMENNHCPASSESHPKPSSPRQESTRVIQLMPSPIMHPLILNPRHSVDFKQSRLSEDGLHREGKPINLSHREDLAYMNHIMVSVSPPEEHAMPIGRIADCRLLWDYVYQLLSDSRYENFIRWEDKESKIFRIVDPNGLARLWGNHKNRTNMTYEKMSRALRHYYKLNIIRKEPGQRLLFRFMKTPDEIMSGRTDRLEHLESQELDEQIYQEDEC
Sequence of ETV1 (P50549 whole entry): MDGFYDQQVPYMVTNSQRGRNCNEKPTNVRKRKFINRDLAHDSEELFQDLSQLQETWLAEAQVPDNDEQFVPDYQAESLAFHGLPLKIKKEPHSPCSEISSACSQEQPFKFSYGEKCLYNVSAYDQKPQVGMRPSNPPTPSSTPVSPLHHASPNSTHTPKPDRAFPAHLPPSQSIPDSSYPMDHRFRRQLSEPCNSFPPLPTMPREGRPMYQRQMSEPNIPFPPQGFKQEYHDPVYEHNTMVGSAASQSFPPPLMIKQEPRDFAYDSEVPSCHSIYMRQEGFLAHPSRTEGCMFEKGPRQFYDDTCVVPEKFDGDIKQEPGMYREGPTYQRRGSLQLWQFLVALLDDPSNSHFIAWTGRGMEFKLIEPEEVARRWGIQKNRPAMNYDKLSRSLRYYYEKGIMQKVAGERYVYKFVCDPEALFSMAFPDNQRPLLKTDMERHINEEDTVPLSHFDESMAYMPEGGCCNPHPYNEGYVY
Sequence of CRX (O43186 whole entry): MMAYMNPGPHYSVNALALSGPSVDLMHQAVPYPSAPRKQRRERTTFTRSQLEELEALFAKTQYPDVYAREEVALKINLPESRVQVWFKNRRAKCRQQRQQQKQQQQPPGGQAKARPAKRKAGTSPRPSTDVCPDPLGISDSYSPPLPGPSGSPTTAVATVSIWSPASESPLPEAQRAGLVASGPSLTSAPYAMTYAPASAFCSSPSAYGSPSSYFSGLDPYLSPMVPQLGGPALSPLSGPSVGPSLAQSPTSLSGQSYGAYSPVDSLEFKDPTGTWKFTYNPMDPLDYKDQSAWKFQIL

Turning to TAATGC, the binding signal was 1.17 fold enrichment (6-mer frequency, TF over GST control) in the experiment with FEV; 1.16 fold enrichment (6-mer frequency, TF over GST control) with ETV5; 1.63 fold enrichment (6-mer frequency, TF over GST control) in the experiment with HSF1; 1.21 fold enrichment (6-mer frequency, TF over GST control) with SPIC; 1.28 fold enrichment (6-mer frequency, TF over GST control) with ELF4; 1.23 fold enrichment (6-mer frequency, TF over GST control) with ELK4. Moreover, the binding signal with ETV2 was 1.29 fold enrichment (6-mer frequency, TF over GST control); with ELF3, 1.23 fold enrichment (6-mer frequency, TF over GST control); with CRX it was 2.32 fold enrichment (6-mer frequency, TF over GST control); with ETV1 it was 1.28 fold enrichment (6-mer frequency, TF over GST control); in the experiment with ERF it was 1.07 fold enrichment (6-mer frequency, TF over GST control); with ETV3L, 1.16 fold enrichment (6-mer frequency, TF over GST control). The binding signal in the experiment with ETS2 was 1.2 fold enrichment (6-mer frequency, TF over GST control); with SPDEF, 1.17 fold enrichment (6-mer frequency, TF over GST control); in the experiment with ETV7, 1.13 fold enrichment (6-mer frequency, TF over GST control); in the experiment with ELF5 it was 1.17 fold enrichment (6-mer frequency, TF over GST control); with ETV3, 1.16 fold enrichment (6-mer frequency, TF over GST control); with ETV6, 1.13 fold enrichment (6-mer frequency, TF over GST control).
